Cardio protect – modulators protecting cardiomyocytes from myocardial damage; H9c2 cardiomyocytes, H2O2 injury protection, ATPLite, 2 h; protection from H2O2 cell death, % at 20 µM; 360,000 tested, 0.63% active;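 active = compounds giving at least 50% protection of heart cells from peroxide-induced death in the single-dose screen, raw or plate-pattern-corrected value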
SKN-1 block – blocks SKN-1 activity in C. elegans; C. elegans VP596 Pgst-4::GFP/RFP ratio, acrylamide-induced, 24 h; inhibition, % at 21.8 µM; 360,000 tested, 0.49% active;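 active = interference check ratio from 0.5 to 1.5 plus GFP to RFP signal ratio inhibition reaching or exceeding a fixed threshold, cut at about 30% in these data, passing the limit was not always enough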
CRFR2-BP antag – CRF-BP/CRF-R2 complex antagonism; HEK293 CRF-R2/CRF-BP, CRF-induced calcium fluorescence; inhibition, % at 11.8 µM; 350,000 tested, 0.59% active;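 active = inhibition of the ligand-induced calcium signal above about 50% at the single tested concentration, limit read from the data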
CRFBP-R2 agonist – agonists of human CRF-binding protein/CRF-R2 receptor complex. HEK293 CRF-R2/CRF-BP, calcium dye fluorescence (FLIPR); percent of saturating CRF peptide response. activation, % at 13.2 µM. 350,000 tested, 0.46% active. AID 588473;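 active = activation of at least 50%, plus an integration ratio under a set limit after plate pattern correction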
hiPSC survival – hiPSC single-cell survival enhancement; ATPlite luminescence; 100% = ROCK inhibitor wells, 0% = DMSO; survival enhancement, % at 20 µM; 360,000 tested, 0.044% active; AID 602274; in the data active = survival enhancement above about 18%;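 also: cells exposed to compounds for 16 hours before the ATP read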
H9c2 TAG inh – triacylglycerol accumulation inhibition; 230,000 tested, 0.66% active; H9c2 cells, Nile Red lipid (TAG) fluorescence; cells loaded with 200 µM oleic acid; inhibition, % at 12.5 µM;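 active = pattern-corrected inhibition of lipid staining of at least 50% with the nuclear-stain viability signal not falling by more than 50%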
TAG conf – triacylglycerol accumulation inhibition, confirmation; shares compounds with H9c2 TAG inh; H9c2 lipid accumulation, Nile Red fluorescence; cells loaded with 200 µM oleic acid; inhibition, % at 12.5 µM; 990 tested, 71% active; AID 651629;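 active = mean inhibition across replicates of 40% or more; inactive = mean inhibition below 40%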
A number is an active result; i = inactive; nt = no result shown. Only some compounds are listed: those with a hit (about 2.5% of all), similar ones and a draw of the others.

SMILES	Cardio protect	SKN-1 block	CRFR2-BP antag	CRFBP-R2 agonist	hiPSC survival	H9c2 TAG inh	TAG conf
COc1ccc(C2=CC(c3ccc4c(c3)OCO4)c3c(c4ccccc4oc3=O)O2)cc1OC (stereo unspecified)	i	i	i	i	i	61	60
C=C1[C@@H](C)[C@H]2[C@H](Cc3ccccc3)NC(=O)[C@]23OC(=O)/C=C/[C@H](O)CCC[C@@H](C)C/C=C/[C@H]3[C@@H]1O	79	i	i	i	40	i	nt
COc1ccc2[nH]c(C)c(CCNCc3cn(C)c4ccccc34)c2c1	i	i	i	i	i	56	46
COC(=O)C1=C(c2ccc(OCc3ccccc3)cc2)C[C@@H]2CC[C@H]1N2C(=O)NCc1ccc(C(C)(C)C)cc1	i	i	i	i	i	70	75
Cc1ccc(N2C(=O)CC(=O)NC2=O)cc1	i	i	i	i	i	nt	nt
Cc1cc(OC(=O)c2cccs2)c2c3c(c(=O)oc2c1)CCCC3	i	i	52	i	i	i	nt
Cn1c(O)c(C=Nc2ccc(F)cc2)c(=O)[nH]c1=O	i	i	i	i	i	i	nt
COC1=CC(=O)O[C@@H](/C=C/c2ccccc2)C1	i	i	i	i	i	i	nt
N#CC1c2ccccc2-n2nncc2CN1S(=O)(=O)c1ccccc1 (stereo unspecified)	i	i	i	i	i	i	nt
CCN(CC)c1ccc(N=Cc2c(O)n(Cc3ccco3)c(=O)[nH]c2=O)cc1	i	i	i	60	i	i	nt
CCN1CCN(c2cn[nH]c(=O)c2Cl)CC1	i	i	i	i	i	i	nt
CCCCCCC(C)(C)c1ccc([C@@H]2C[C@H](O)CC[C@H]2CCCO)c(O)c1	i	i	i	i	i	106	116
COc1cccc(OP(=O)(Nc2ccccc2)Oc2cccc(OC)c2)c1	70	i	i	i	i	nt	nt
CN1CSC(=S)N(C)C1	i	i	i	i	i	64	64
Oc1c(Br)cc(Br)cc1Br	i	i	i	i	i	nt	nt
O=C(COC(=O)c1cc(Br)cc(Br)c1O)NC12CC3CC(CC(C3)C1)C2	i	i	nt	nt	i	i	nt
COc1ccc(CN2Cc3cc(N4CCCCC4)ccc3-n3nncc3C2)cc1	i	i	nt	nt	i	nt	nt
O=C(C(=O)N1CCOCC1)c1cn(Cc2ccccc2F)c2ccccc12	i	i	i	i	i	i	nt
O=C1NCCCCC1(Cl)Cl	i	i	i	i	i	i	nt

From PubChem BioAssay
